Laboratory results as given in PubChem BioAssay (EPA / NIEHS).
Where “and” joins values, the source holds several entries; their conditions need not be identical. Equal values may be shown once. More than one record can exist for a structure, and the calls need not agree. Calls of active or inactive are those of the source. The calls were made as follows: active = hit-call score of the fitted dose curve at least 0.9, where 1 is the maximum; inactive = score below 0.9.

Legend:
[1] = APR_HepG2_NuclearSize_72hr: Apredica 72-hour HepG2 Assay for Nuclear Size (AID 2282925); details: high-content imaging, actives raise or lower the signal
Procedure, shortened: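 HepG2 cells were exposed to compounds at ten concentrations from 0.39 to 200 uM (duplicate, 0.5% DMSO final) for 72 hr. After fixation in 3.7% formaldehyde, nuclei were stained with Hoechst 33342 (2 ug/mL) and imaged at 20x.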

[2] = ATG_CRE_CIS: Attagene CIS-FACTORIAL HepG2 Assay for human cAMP Responsive Element (CRE) binding protein 3 (AID 2282926); details: HepG2 CRE cis-reporter, Attagene multiplexed mRNA; actives raise or lower the signal
Procedure, shortened: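 Transfected HepG2 were treated for 24 hours, then RNA was extracted and reporter cDNA amplified with sequence-specific primers. Labelled fragments were separated by capillary electrophoresis, and the CRE signal was fitted bidirectionally with DMSO as baseline.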

[3] = target: CCAAT/enhancer-binding protein beta (Homo sapiens) (UniProt P17676); experiment: ATG_C_EBP_CIS: Attagene CIS-FACTORIAL HepG2 Assay for human CCAAT/Enhancer Binding Protein (C/EBP) beta (AID 2282927); details: HepG2 Attagene cis-factorial transcription factor reporter; actives raise or lower the signal
Chain of CCAAT/enhancer-binding protein beta (Homo sapiens) (P17676 whole entry, looked up): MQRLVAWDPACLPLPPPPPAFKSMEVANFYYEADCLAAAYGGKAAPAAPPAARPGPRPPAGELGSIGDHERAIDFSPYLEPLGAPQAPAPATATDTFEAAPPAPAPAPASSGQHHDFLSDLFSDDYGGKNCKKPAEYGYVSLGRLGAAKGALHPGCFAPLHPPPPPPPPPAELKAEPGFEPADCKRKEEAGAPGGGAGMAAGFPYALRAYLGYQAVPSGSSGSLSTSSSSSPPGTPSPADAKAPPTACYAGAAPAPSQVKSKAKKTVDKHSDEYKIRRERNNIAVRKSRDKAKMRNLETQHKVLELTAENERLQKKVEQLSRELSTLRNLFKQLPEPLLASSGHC
Procedure, shortened: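 Following a 24 h incubation with test chemical, transfected HepG2 cells yielded RNA whose reporter transcripts were quantified by RT-PCR and fluorescent capillary electrophoresis, with DMSO serving as baseline for bidirectional fitting.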

[4] = ATG_CMV_CIS: Attagene CIS-FACTORIAL HepG2 Assay for human CMV (Internal Marker) (AID 2282928); details: HepG2 CMV promoter reporter, transcription factor profiling; actives raise or lower the signal;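 also: endpoint acts as a background internal control marker rather than a target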
Procedure, shortened: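 CMV internal-marker background readout in transiently transfected HepG2 cells bearing cis-regulated reporter units. Reporter mRNA is measured 24 h after dosing by RT-PCR and capillary electrophoresis, with bidirectional fitting against DMSO.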

[5] = ATG_DR4_LXR_CIS: Attagene CIS-FACTORIAL HepG2 Assay for human Liver X Receptor (LXR), DR4 submotif (AID 2282929); details: HepG2 Attagene DR4 cis-reporter, mRNA transcription; actives raise or lower the signal
Procedure, shortened: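 Cells were transfected with multiple reporter transcription units, exposed to chemicals for 24 hours, then lysed for RNA. Reporter mRNA induction was measured by RT-PCR with capillary electrophoresis detection and fitted in both directions relative to DMSO.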

[6] = target: Aryl hydrocarbon receptor (Homo sapiens) (UniProt P35869); experiment: ATG_Ahr_CIS: Attagene CIS-FACTORIAL HepG2 Assay for human Aryl Hydrocarbon Receptor (Ahr) (AID 2282930); details: HepG2 AhR cis-factorial reporter transcription; actives raise or lower the signal
Chain of Aryl hydrocarbon receptor (Homo sapiens) (P35869 whole entry, looked up): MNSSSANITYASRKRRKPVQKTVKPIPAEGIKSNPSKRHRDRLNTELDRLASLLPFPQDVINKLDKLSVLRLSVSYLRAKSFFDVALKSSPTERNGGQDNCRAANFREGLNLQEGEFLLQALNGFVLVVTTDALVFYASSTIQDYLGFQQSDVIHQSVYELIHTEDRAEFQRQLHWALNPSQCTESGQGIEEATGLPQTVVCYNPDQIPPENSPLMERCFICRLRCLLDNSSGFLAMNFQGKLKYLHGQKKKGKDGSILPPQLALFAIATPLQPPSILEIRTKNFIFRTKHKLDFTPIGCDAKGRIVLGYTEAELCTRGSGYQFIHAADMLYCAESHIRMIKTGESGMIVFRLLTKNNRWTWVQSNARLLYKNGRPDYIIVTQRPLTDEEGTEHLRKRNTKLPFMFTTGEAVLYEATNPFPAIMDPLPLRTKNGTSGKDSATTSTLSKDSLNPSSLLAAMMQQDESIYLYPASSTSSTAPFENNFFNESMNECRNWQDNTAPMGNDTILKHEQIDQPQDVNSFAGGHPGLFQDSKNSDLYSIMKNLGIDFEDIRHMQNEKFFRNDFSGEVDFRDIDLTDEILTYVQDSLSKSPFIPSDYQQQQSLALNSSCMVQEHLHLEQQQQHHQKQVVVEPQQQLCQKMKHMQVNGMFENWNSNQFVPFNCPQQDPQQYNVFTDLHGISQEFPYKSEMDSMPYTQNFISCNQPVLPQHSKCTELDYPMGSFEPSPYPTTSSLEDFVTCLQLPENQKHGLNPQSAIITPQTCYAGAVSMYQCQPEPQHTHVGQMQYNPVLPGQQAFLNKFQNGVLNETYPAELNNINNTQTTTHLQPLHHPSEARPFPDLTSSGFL
Procedure, shortened: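 Values derive from bidirectional fitting against DMSO negative control. Underlying signal: cis-element reporter mRNA in transiently transfected HepG2, harvested 24 h post-dose and measured by RT-PCR plus capillary electrophoresis.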

[7] = ATG_AP_1_CIS: Attagene CIS-FACTORIAL HepG2 Assay for human Activator Protein 1 (AP-1) (AID 2282931); details: HepG2 Attagene cis-factorial AP-1 reporter mRNA; actives raise or lower the signal
Procedure, shortened: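 Endogenous transcription-factor activity in human HepG2 liver cells is read through a cis-promoter reporter transcript, sampled 24 h after dosing. Detection uses RT-PCR with capillary electrophoresis; values come from bidirectional fitting relative to DMSO.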

[8] = ATG_AP_2_CIS: Attagene CIS-FACTORIAL HepG2 Assay for human Activator Protein 2 (AP-2) (AID 2282932); details: HepG2 AP-2 cis-reporter, Attagene transcription factor profiling; actives raise or lower the signal
Procedure, shortened: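 HepG2 cells were transiently transfected with multiple cis-promoter reporter transcription units and dosed for 24 h. Reporter mRNA was measured by RT-PCR with capillary electrophoresis fluorescence; bidirectional fits relative to DMSO baseline.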

[9] = ATG_BRE_CIS: Attagene CIS-FACTORIAL HepG2 Assay for human Bone Morphogenetic Protein (BMP) Response Element (BRE) (AID 2282933); details: HepG2 BMP response element reporter, Attagene transcription factor profiling; actives raise or lower the signal
Procedure, shortened: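 A HepG2 multiplex reporter system measured inducible reporter mRNA 24 h post-dosing. Detection: RT-PCR, 6-FAM primer extension, HpaI digestion, capillary electrophoresis. Activity fitted bidirectionally relative to DMSO.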

[10] = target: Retinoic acid receptor alpha (Homo sapiens) (UniProt P10276); experiment: ATG_DR5_RAR_CIS: Attagene CIS-FACTORIAL HepG2 Assay for human Retinoic Acid Receptor Alpha (RARE), DR5 submotif (AID 2282934); details: HepG2 Attagene cis-factorial RARE DR5 reporter, mRNA; actives raise or lower the signal;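 as to AC50: reporter responds to endogenous RAR alpha beta and gamma in HepG2 not RARA alone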
Chain of Retinoic acid receptor alpha (Homo sapiens) (P10276 whole entry, looked up): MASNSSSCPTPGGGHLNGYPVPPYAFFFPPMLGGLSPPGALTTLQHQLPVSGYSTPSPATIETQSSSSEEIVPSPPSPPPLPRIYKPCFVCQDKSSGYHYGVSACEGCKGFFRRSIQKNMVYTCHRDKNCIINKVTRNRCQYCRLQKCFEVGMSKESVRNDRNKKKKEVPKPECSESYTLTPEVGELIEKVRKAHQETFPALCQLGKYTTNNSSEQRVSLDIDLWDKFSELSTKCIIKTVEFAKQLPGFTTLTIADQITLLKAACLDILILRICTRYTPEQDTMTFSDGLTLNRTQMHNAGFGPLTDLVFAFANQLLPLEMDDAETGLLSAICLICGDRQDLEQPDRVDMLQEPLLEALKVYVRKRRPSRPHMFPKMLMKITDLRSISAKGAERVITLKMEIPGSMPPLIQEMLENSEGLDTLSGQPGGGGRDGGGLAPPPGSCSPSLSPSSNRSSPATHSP
Procedure, shortened: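 Endpoint fitted in both directions relative to DMSO as negative control. It reflects DR5 cis-element reporter mRNA induction in transiently transfected HepG2 cells, measured 24 h after dosing through RT-PCR and fluorescent capillary electrophoresis.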

[11] = target: Transcription factor E2F1 (Homo sapiens) (UniProt Q01094); experiment: ATG_E2F_CIS: Attagene CIS-FACTORIAL HepG2 Assay for human E2F Transcription Factor 1 (AID 2282935); details: HepG2 Attagene cis-reporter, E2F reporter RNA transcripts; actives raise or lower the signal
Chain of Transcription factor E2F1 (Homo sapiens) (Q01094 whole entry, looked up): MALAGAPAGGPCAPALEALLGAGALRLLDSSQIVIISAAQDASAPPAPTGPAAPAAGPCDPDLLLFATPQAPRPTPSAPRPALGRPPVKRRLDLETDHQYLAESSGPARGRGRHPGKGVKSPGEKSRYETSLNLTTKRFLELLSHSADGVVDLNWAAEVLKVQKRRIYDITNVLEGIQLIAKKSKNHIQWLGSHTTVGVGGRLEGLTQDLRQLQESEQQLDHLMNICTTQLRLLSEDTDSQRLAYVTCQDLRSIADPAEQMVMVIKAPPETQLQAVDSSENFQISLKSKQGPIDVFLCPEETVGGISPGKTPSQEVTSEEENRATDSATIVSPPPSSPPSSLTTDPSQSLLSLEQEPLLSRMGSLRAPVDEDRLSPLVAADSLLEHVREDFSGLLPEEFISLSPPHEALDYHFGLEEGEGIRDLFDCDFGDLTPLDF
Procedure, shortened: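 HepG2 cells transiently transfected with multiplexed cis-element reporter units, dosed for 24 h. Reporter mRNA measured by RT-PCR, 6-FAM primer-extension labeling, HpaI digestion and capillary electrophoresis; bidirectional fit versus DMSO baseline.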

[12] = ATG_E_Box_CIS: Attagene CIS-FACTORIAL HepG2 Assay for human Enhancer Box (E-box) (AID 2282936); details: HepG2 E-box cis-reporter transcription, actives raise or lower the signal
Procedure, shortened: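 HepG2 cells transiently transfected with multiplexed cis-element reporter units sensing endogenous transcription factor activity; 24 h compound exposure. Reporter mRNA measured by RT-PCR, 6-FAM primer extension, HpaI digestion and capillary electrophoresis; bidirectional fit versus DMSO.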

[13] = ATG_M_61_CIS: Attagene CIS-FACTORIAL HepG2 Assay for M61 Transcription Factor (Internal Marker) (AID 2282937); details: HepG2 Attagene CIS-FACTORIAL M61 internal marker reporter; actives raise or lower the signal
Procedure, shortened: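 Cells were transfected with reporter units under cis-regulatory promoters, treated with chemicals for 24 h, then lysed for RNA. Reporter transcripts were quantified by RT-PCR and capillary electrophoresis, and activity was fitted bidirectionally against DMSO.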

[14] = ATG_M_19_CIS: Attagene CIS-FACTORIAL HepG2 Assay for M19 Transcription Factor (Internal Marker) (AID 2282939); details: HepG2 Attagene CIS-FACTORIAL M19 internal marker reporter; actives raise or lower the signal
Procedure, shortened: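 Chemical-treated HepG2 (24 h) with MRTU constructs; reporter transcripts detected by fluorescent RT-PCR fragment analysis on capillary electrophoresis. Internal background marker, DMSO as baseline.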

[15] = ATG_ERE_CIS: Attagene CIS-FACTORIAL HepG2 Assay for Estrogen Response Element (ERE) (AID 2282940); details: HepG2 ERE cis-reporter, Attagene RNA transcript; actives raise or lower the signal
Procedure, shortened: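 Human liver cells (HepG2) bearing transiently transfected, promoter-regulated reporter units were exposed 24 h. Reporter mRNA induction was detected by capillary electrophoresis of labelled RT-PCR products and fitted bidirectionally to DMSO.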

[16] = ATG_Ets_CIS: Attagene CIS-FACTORIAL HepG2 Assay for human Erythroblast Transformation Specific (ETS) (AID 2282941); details: HepG2 ETS cis-reporter transcription, actives raise or lower the signal
Procedure, shortened: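 HepG2 cells transfected with multiple cis-regulated reporter units measuring endogenous ETS-driven transcription, 24 h after dosing. Reporter mRNA quantified by RT-PCR with capillary electrophoresis; bidirectional fit relative to DMSO.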

[17] = target: Hepatocyte nuclear factor 3-beta (Homo sapiens) (UniProt Q9Y261); experiment: ATG_FoxA2_CIS: Attagene CIS-FACTORIAL HepG2 Assay for human Forkhead box A2 (FOXA2) (AID 2282942); details: HepG2 cis-reporter transcription factor activity, 24 h; actives raise or lower the signal
Chain of Hepatocyte nuclear factor 3-beta (Homo sapiens) (Q9Y261 whole entry, looked up): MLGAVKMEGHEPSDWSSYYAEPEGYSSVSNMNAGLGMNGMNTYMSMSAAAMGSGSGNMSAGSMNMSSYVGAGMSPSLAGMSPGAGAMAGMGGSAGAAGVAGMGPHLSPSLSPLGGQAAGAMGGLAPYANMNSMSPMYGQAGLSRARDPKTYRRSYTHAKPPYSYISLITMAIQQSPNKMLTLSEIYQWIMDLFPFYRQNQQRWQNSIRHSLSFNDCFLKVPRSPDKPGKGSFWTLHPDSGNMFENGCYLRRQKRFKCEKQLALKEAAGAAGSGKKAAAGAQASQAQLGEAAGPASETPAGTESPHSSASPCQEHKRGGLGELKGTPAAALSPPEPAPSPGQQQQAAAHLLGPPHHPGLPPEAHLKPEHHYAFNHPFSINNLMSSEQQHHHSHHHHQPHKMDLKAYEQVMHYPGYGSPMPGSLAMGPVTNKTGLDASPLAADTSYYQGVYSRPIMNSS
Procedure, shortened: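 Endogenous transcription factor activity was read in HepG2 cells carrying transiently transfected cis-promoter reporter units. After 24 h dosing, reporter mRNA was quantified by RT-PCR and capillary electrophoresis, and values fitted bidirectionally versus DMSO.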

[18] = ATG_FoxO_CIS: Attagene CIS-FACTORIAL HepG2 Assay for human Forkhead box O (FoxO) (AID 2282943); details: HepG2 Attagene cis-reporter, FoxO element, mRNA; actives raise or lower the signal
Procedure, shortened: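 Values reflect reporter mRNA induction or loss in HepG2 cells 24 h post-dosing, fitted bidirectionally with DMSO as negative control and baseline. Detection used RT-PCR and fluorescence capillary electrophoresis.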

[19] = ATG_GATA_CIS: Attagene CIS-FACTORIAL HepG2 Assay for human GATA Binding Protein (AID 2282944); details: HepG2 GATA cis-element reporter, Attagene multiplex mRNA; actives raise or lower the signal
Procedure, shortened: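 Transfected cis-reporter HepG2 cells were treated with chemicals for 24 hours. Total RNA was then converted to cDNA, amplified with reporter-specific primers and analysed by fluorescent capillary electrophoresis, using DMSO-treated wells as baseline.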

[20] = ATG_EGR_CIS: Attagene CIS-FACTORIAL HepG2 Assay for human Early Growth Response 1 (EGR1) (AID 2282938); details: HepG2 Attagene CIS-FACTORIAL EGR reporter mRNA; actives raise or lower the signal
Procedure, shortened: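 Endogenous TF activity in HepG2 liver cells was gauged through cis-promoter reporter constructs transiently transfected. After 24 h dosing, reporter mRNA was quantified by RT-PCR and capillary electrophoresis, and curves fitted in both directions versus DMSO.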

Measured: AC50

CC(C)CCCCCCOC(=O)C1CCCCC1C(=O)OCCCCCCC(C)C (stereo unspecified)
active: [6] 84.8 µM
not listed: [20]
inactive: all other assays above

CCCCCCCCCCCCCCCCOS(=O)(=O)O
active: [5] 24.5 µM | [7] 28.5 µM | [12] 25.8 µM
not listed: [10] | [16] | [20]
inactive: all other assays above

O=C(O)c1ccc2c(c1)nc(C(=O)NC1CCN(C3CC3)CC1)n2Cc1cc(-c2ccc(Cl)s2)on1
not listed: [10] | [16] | [20]
inactive: all other assays above

NC(=O)N(O)[C@@H]1COc2cc(OCc3ccccc3)ccc21
active: [10] 0.406 µM
not listed: [16] | [20]
inactive: all other assays above

C=CN1CCCC1=O
not listed: [10] | [16] | [20]
inactive: all other assays above

NC(=O)NN=Cc1ccc([N+](=O)[O-])o1
active: [4] 17.2 µM | [7] 64.4 µM | [12] 113 µM
not listed: [10] | [16]
inactive: all other assays above

C[C@@H](Oc1ccc(CNC(=O)c2cccnc2Oc2ccc3c(c2)OCO3)c(F)c1)C(=O)O
not listed: [10] | [16]
inactive: all other assays above

COS(C)(=O)=O
active: [6] 22.1 µM
not listed: [10]
inactive: all other assays above

c1ccc2ncccc2c1
active: [6] 41.9 µM
not listed: [10] | [16] | [20]
inactive: all other assays above

OC[C@H]1O[C@@](CO)(O[C@H]2O[C@H](CO)[C@@H](O)[C@H](O)[C@H]2O)[C@@H](O)[C@@H]1O
not listed: [16]
inactive: all other assays above

c1ccc2c(c1)-c1cccc3c1c-2cc1ccccc13
inactive: [1] | [2] | [3] | [4] | [5] | [7] | [8] | [9] | [10] | [11] | [12] | [13] | [20] | [14] | [15] | [17] | [18] | [19]
active: [6] 57 nM and 28.1 µM | [15] 0.929 µM

CC(C)CC(C)O (stereo unspecified)
inactive: all assays above

O=C(O)c1cccc(C[C@@H]2COc3ccc(OCc4nc5cc(F)ccc5s4)cc3[C@@H]2O)c1
active: [5] 100 µM | [7] 158 µM | [8] 167 µM | [12] 66.9 µM
not listed: [10] | [16]
inactive: all other assays above

CC1(C)C(=O)N(Cl)C(=O)N1Cl
not listed: [10]
inactive: all other assays above
